Assay results published in PubChem BioAssay AID1628 (Sanford-Burnham Center for Chemical Genomics, 2009).
In all, about 190,000 compounds went through this assay and about 930 (0.49%) were called active. The list shows a part of the results. Results with a measured potency or affinity are listed apart. Values without a mark were called inactive.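 The calls were made as follows: active = z-score of insulin promoter reporter brightness in nuclei below -3 at 5 µM, with at least 500 cells counted; inconclusive = wells with under 500 cells, flagged as toxic or sparse; inactive = the rest.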

Test: decrease of insulin promoter-GFP reporter – imaging, high-content screening, mouse beta cells (AID 1628)
Conditions: MIN6 insulin promoter GFP reporter, at 5 µM, stronger effect = lower value

Structure (SMILES)	z-score
CCOc1ccc2[nH]c(=O)c(CN(CCc3ccccc3)C(=O)N3CCOCC3)cc2c1	5.49
CC(C)NC(=O)NC(=O)COC(=O)c1cccc(S(=O)(=O)N2CCCCC2)c1	4.62
O=C(COC(=O)Cn1cnc2ccccc2c1=O)Nc1cc(Cl)ccc1[N+](=O)[O-]	-4.27 (active)
Cc1ccc(/C(N)=N/OC(=O)c2ccc(F)cc2)cc1	-4.16 (active)
CC(=O)CCc1c(C)c2cccc(C)c2[nH]c1=O	-0.43
Cc1cc(/C=C2\NC(=S)N(C)C2=O)ccc1N1CCCC1	14.3
Cc1ccc(SCc2cc(-c3ccc(Cl)cc3)no2)cc1	3.09
COC(=O)c1sccc1NC(=O)c1cc(OC)c(OC)c(OC)c1	3.71
O=C(O)CCC(=O)N1CC=C(c2ccccc2)CC1	-3.14 (active)
N#C/C(=C/c1ccc(N2CCOCC2)o1)c1nc2ccccc2[nH]1	15
Cc1nc2c(c(=O)n1Cc1ccccc1Cl)c1nc3ccccc3nc1n2Cc1ccco1	-5.21 (active)
CCOC(=O)C1C(=O)C=C(c2cccc(NS(C)(=O)=O)c2)CC1c1ccco1 (centres undefined)	-3.47 (active)
CCOc1ccc(-n2c(SCC(=O)NC(C)CC)nc3n[nH]c(C)c3c2=N)cc1 (centres undefined)	3
O=C(NCc1cccnc1)c1ccc(CN2CCc3ccccc3C2)cc1	0.66
Cc1nn(-c2ccccc2)c(N2CCCC2)c1/C=N/n1cnc2scc(-c3ccccc3)c2c1=O	-3.26 (active)
CCOC(=O)CC1C(=O)NCCN1c1nc2c(C)cccn2c(=O)c1/C=C1\SC(=S)N(CC(C)C)C1=O (centres undefined)	16.9
O=C(Nc1ccon1)c1cccc(S(=O)(=O)N2CCCCC2)c1	3.46
Cc1ccnc(N/C=C(\C#N)c2nc(-c3cccc(Br)c3)cs2)c1	7.83
COc1ccc2nc(N/C(N)=N/C(=S)Nc3ccccc3)nc(C)c2c1	2.22
Cc1nn(-c2ccccc2)c(C)c1/C=N/NC(=O)CSc1nnc(SCc2ccccc2Cl)s1	-3.39 (active)
CCOc1ccccc1C(=O)NCC(=O)O	0.62
CCC(=O)Oc1ccc(C(=O)Nc2c[nH]c(=O)[nH]c2=O)cc1	-5 (active)
N/C(=N\OC(=O)N1c2ccccc2Sc2ccccc21)c1ccccc1	-3.28 (active)
CCOCCCNc1nc2c(C)cccn2c(=O)c1/C=C1\SC(=S)N(CC(C)C)C1=O	4.38

Structure (SMILES)	z-score
CCCN1CCc2c(sc(NC(=S)NC(=O)c3ccccc3)c2C#N)C1	5.2
COc1ccccc1CC(=O)NC1CC(C)(C)NC(C)(C)C1	3.65
CCOC(=O)N1CCC(N2Cc3cccc(C(=O)N4CCN(c5cccc(C)c5C)CC4)c3C2=O)CC1	2.62
O=C(NC1=NCCS1)C1Cc2ccccc2CN1C(=O)c1ccccc1 (centres undefined)	3.06
O=C(Nc1ccc(C2CCCCC2)cc1)C1CCCN(c2ncccn2)C1 (centres undefined)	3.77
COc1ccccc1N/C(N)=N/c1nc(C(F)(F)F)cc(=O)[nH]1	3.34
O=C(c1ccco1)N(Cc1ccccc1)c1cccc([N+](=O)[O-])c1	2.28
CCOC(=O)Cc1csc(NC(=O)c2sc3nc4c(C)cc(C)cc4cc3c2N)n1	4.73
CCOC(=O)c1c(C)nn(Cc2cccc(Cl)c2)c1N	-5.31 (active)
CC(=O)Nc1sc(/C(C#N)=C/c2ccc(Cl)c(Cl)c2)nc1-c1ccc(C)cc1	17.4
COc1ccccc1OCC(O)Cn1c(=N)n(CCN2CCCCC2)c2ccccc21 (centres undefined)	-5.05 (active)
COC(=O)c1cc(Nc2cc(C)c3ccc(O)cc3n2)cc(C(=O)OC)c1	-3.19 (active)
Cc1ccn2c(=O)cc(C)nc2c1	2.27
O=C(O)C1CC=CCC1C(=O)Nc1ccc(N2CCN(Cc3ccccc3)CC2)cc1 (centres undefined)	-4.25 (active)
CC1CCC(C(C)C)C(OC(=O)C[n+]2cc(-c3ccc(Cl)cc3)n3c2CCCCC3)C1 (centres undefined)	-4.3 (active)
CCOc1ccc(CN(Cc2ccco2)C(c2cccs2)c2nnnn2C(C)(C)C)cc1 (centres undefined)	-3.47 (active)
CSc1c(C#N)c(N)nc2sc(C(=O)c3ccc(Cl)c(Cl)c3)c(N)c12	5.56
CCN(CC)c1ccc2cc(-c3nnc(-c4ccccc4)o3)c(=O)oc2c1	15.1
Clc1ccc(CSc2nnc(/C=C/c3ccccc3)o2)cc1	-4.41 (active)
N=c1c2c(-c3ccccc3)c(-c3ccccc3)oc2ncn1CCCN1CCOCC1	-3.3 (active)
CCCc1cc(=O)[nH]c(SCC(=O)NCCCC(=O)OCC)n1	3.15
O=C(Cn1ncn2c(cc3ccccc32)c1=O)NCc1ccco1	3.78
COc1cccc(N2CCN(c3ncnc4c3[nH]c3ccc(F)cc34)CC2C)c1 (centres undefined)	-3.69 (active)
Nc1c(C(=O)N/N=C/c2ccccc2Cl)oc2nc(-c3ccccc3)cc(-c3ccco3)c12	6.17

Structure (SMILES)	z-score
O=c1oc2cc(O)ccc2cc1-c1nc2c(s1)CCc1ccccc1-2	13.6
O=C(O)CCCN=Cc1c(O)c2ccccc2oc1=O	2.46
O=C(COc1ccc(S(=O)(=O)NCc2ccccc2)cc1Cl)N1CCOCC1	-4.71 (active)
COc1ccc(C)cc1NC(=O)c1nnn(Cc2cccc(C(F)(F)F)c2)c1N	3.48
COc1ccc2nc(NC(=O)c3cccc(OCc4c(C)noc4C)c3)sc2c1	-3.94 (active)
COc1ccc2nc(SCC(=O)Nc3c(C)cccc3C)[nH]c2c1	3.26
COCCN1CN(S(=O)(=O)c2ccccc2)c2nc3ccccc3nc21	3.14
O=c1[nH]c(/C(Cl)=C/c2cccc(F)c2)nc2cc(C(F)(F)F)ccc12	-4.9 (active)
CC(=O)c1n[nH]nc1Nc1nc(C)cc(C)n1	0.61
Cc1nnc(NC(=O)c2sc3nc(-c4cccs4)cc(C(F)(F)F)c3c2N)s1	15.1
CN(C)C(=O)CN(c1ccc2c(c1)OCO2)S(C)(=O)=O	3.6
CN1CC=C2C(C#N)=C(N)C(C#N)(C#N)C(c3ccsc3)C2C1 (centres undefined)	4.07
Cc1ccc(-c2cc(-c3ccco3)c3c(N)c(C(=O)NN)oc3n2)cc1	3.03
N#Cc1c(NC(=S)NC(=O)c2ccccc2)sc2c1CCN(CCc1ccccc1)C2	5.28
N#Cc1c(-c2ccco2)cc(C2CC2)nc1SCC(=O)c1ccccc1	5.22
O=C(O)C1CCN(C(=O)OCc2ccccc2)CC1	-4.9 (active)
COCCN1C(=O)/C(=C/c2ccc(N3CCCC3)cc2)SC1=S	16.8
Cc1cc(C)nc(SCC(=O)Nc2ccc(N3CCOCC3)c(Cl)c2)n1	-11 (active)
CCOC(=O)N1CCC(N2CCN(S(=O)(=O)c3ccc4ccccc4c3)CC2)CC1	-4.2 (active)
Cc1cccc(N2CCCn3c2nc2c3c(=O)n(CCN3CCOCC3)c(=O)n2C)c1	-3.6 (active)
COc1ccc(Nc2c(-c3ccco3)nc3ccc(C)cn23)cc1	5.18
O=C(COc1ccccc1)NCCn1ccc2ccccc21	1.18
CC(C)Sc1nc(SCC(=O)NCc2ccco2)c2c3c(sc2n1)COC(C)(C)C3	-3.28 (active)
COc1cc(/C=N/NC(=S)Nc2cccc(Cl)c2C)ccc1OCC(=O)N1CC(C)OC(C)C1 (centres undefined)	-3.25 (active)

Structure (SMILES)	z-score
O=[N+]([O-])c1ccc2c(c1)C(N1CCOCC1)/C(=C/COc1ccc3ccccc3c1Br)O2 (centres undefined)	-5.36 (active)
CCOC(=O)c1nnn(-c2nonc2N)c1CN1CCCCCC1	0.52
Cc1ccccc1CN(c1ccc(C(=O)NCC2CCCO2)cc1)S(C)(=O)=O (centres undefined)	-4.88 (active)
O=C(CCC(=O)c1ccc(F)cc1)Nc1cccc(C(F)(F)F)c1	-5.11 (active)
Cc1nonc1NC(=O)CSc1nc2c(C)cccc2cc1C#N	12.5
COc1ccc2c(c1)NC(c1ccc(N(C)C)cc1)c1cccn1-2 (centres undefined)	12
NC(=NCc1ccc2c(c1)OCO2)NC(=O)c1ccccc1	-3.43 (active)
O=c1cc(-c2ccc(O)cc2)oc2ccccc12	-0.5
O=C(Nc1ccc(N2CCN(C(=O)c3ccco3)CC2)c(Cl)c1)c1cc2ccccc2o1	-5.03 (active)
N#CCCn1cc(C(CC(=O)c2ccc(Br)cc2)C(=O)O)c2ccccc21 (centres undefined)	-4.89 (active)
COC(=O)c1ccc(NC(=O)Nc2ccc(F)cc2)cc1	-3.46 (active)
O=C(COC(=O)c1cc(S(=O)(=O)N2CCOCC2)ccc1O)NCC1CCCO1 (centres undefined)	3.77
Cc1ccc(C2C3CN(C(C)C)CC=C3C(C#N)=C(N)C2(C#N)C#N)cc1 (centres undefined)	10.3
CCC(C)(C)n1nnnc1CN(Cc1ccco1)Cc1cc2cc3c(cc2[nH]c1=O)OCO3	-2.22
c1nc(N2CCNCC2)c2sc3nc(N4CCOCC4)c4c(c3c2n1)CCC4	-3.71 (active)
CCOC(=O)Cn1c2ccc(F)cc2c2nc(C)sc21	3.68
CCCNC(=O)Cn1c(=O)/c(=C\c2ccc(-c3ccc([N+](=O)[O-])cc3)o2)s/c1=C\C(=O)C(C)(C)C	18.3
O=C(Nc1ccc(F)cc1)Nc1cc(OCC(F)(F)F)cc(OCC(F)(F)F)c1	-3.21 (active)
Cc1cccn2c(=O)c(/C=C3\SC(=S)N(CC(C)C)C3=O)c(NCCCOC(C)C)nc12	12.1
COc1cc(/C=N/N=C(\N)c2nonc2N)cc(OC)c1OC	3.59
Cc1cc(C)nc(SCSc2nc(C)cc(C)n2)n1	4.55
Cc1ccc(-c2noc(CSc3nnnn3-c3ccccc3)n2)cc1	2.35
